{"source": "PubChem BioAssay AID588358", "about": "(NMMLSC, 2011)", "note": "Among all 310,000 compounds or so, about 1,500 (0.48%) were called active. The full list was thinned out, with actives kept by preference. Values without a mark were called inactive.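 How the source made its calls: active means binding more than 3 SD below its plate's average and above zero; inconclusive means below that plate limit but binding exactly zero; inactive means the rest.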", "data": [{"biological_target": "Desmoglein-3 (Homo sapiens) (UniProt P32926)", "sequence (P32926 whole entry, looked up, the tested form may be a part)": "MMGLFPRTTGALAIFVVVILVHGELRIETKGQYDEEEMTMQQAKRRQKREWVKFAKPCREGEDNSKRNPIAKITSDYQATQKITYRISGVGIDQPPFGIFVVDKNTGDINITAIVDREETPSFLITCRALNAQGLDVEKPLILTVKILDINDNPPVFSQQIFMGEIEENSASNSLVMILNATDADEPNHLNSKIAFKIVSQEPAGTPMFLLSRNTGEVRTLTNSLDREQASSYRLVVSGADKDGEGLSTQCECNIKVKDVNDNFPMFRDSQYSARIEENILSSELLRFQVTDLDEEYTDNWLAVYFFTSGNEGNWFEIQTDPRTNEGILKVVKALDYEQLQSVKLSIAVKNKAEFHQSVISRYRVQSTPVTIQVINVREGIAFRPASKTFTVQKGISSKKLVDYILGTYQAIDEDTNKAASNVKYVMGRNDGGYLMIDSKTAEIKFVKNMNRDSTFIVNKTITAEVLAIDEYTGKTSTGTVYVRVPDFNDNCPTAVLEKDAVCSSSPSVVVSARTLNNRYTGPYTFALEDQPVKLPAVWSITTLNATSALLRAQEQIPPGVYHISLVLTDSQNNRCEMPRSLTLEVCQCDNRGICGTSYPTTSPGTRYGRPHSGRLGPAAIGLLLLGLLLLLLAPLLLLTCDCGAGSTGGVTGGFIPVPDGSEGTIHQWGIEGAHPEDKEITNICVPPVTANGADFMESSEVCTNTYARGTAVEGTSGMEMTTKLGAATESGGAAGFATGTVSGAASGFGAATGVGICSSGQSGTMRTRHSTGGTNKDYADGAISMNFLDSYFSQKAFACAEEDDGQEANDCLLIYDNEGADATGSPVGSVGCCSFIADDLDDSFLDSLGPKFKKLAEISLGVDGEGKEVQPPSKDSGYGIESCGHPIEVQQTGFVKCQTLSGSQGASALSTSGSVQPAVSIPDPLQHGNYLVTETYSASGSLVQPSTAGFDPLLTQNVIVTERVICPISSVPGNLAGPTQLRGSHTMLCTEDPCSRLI", "assay": "inhibitors of pemphigus antibody binding to DSG3, primary screen, biochemical, bead-based, flow cytometry, scFv-GFP (AID 588358);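 further: hits lower antibody fragment binding to DSG3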", "conditions": "DSG3-coupled beads, scFv-anti-DSG3-GFP binding, at 10 µM, stronger effect = lower value", "values": [{"smiles": "COc1cccc(OC)c1C(=O)Nc1sc2c(c1C(N)=O)CCCC2", "binding (percent of control)": "109%"}, {"smiles": "COc1cc(C)c(CN2CCN(C(=O)CCC(=O)c3ccc(C)s3)CC2)cc1OC", "binding (percent of control)": "98.2%"}, {"smiles": "C[C@@H]1CN([C@@H](C)CO)C(=O)CCCn2nncc2CO[C@H]1CN(C)Cc1ccc(C(F)(F)F)cc1", "binding (percent of control)": "103%"}, {"smiles": "CC(=O)Nc1ccc(NC(=O)c2sc3nc4c(c(-c5ccc(C)cc5)c3c2N)CCC4)cc1", "binding (percent of control)": "6.32% (active)"}, {"smiles": "Cc1ccc(C(=O)OCC(=O)NC2CCCCCCC2)cc1C", "binding (percent of control)": "97%"}, {"smiles": "CCOc1cc(N2CCOCC2)c(OCC)cc1NC(=O)COc1cccc(Cl)c1", "binding (percent of control)": "96.8%"}, {"smiles": "Cc1cc(Cl)ccc1C(=O)C1CCCN(C(=O)c2ccc3c(c2)OCO3)C1", "note": "(stereo not drawn)", "binding (percent of control)": "103%"}, {"smiles": "O=C(Nc1cc(F)ccc1F)c1ccc2c(=O)n3c(nc2c1)CCC3", "binding (percent of control)": "98.5%"}, {"smiles": "COC(=O)Cn1c(=NC(=O)c2cc(OC)c(OC)c(OC)c2)sc2cc(OC)ccc21", "binding (percent of control)": "88.6% (active)"}, {"smiles": "O=C(O)C(=Cc1ccc([N+](=O)[O-])cc1)CCc1ccccc1", "binding (percent of control)": "103%"}, {"smiles": "COCOCCn1cc(CN2CCS(=O)(=O)N(Cc3ccc(-c4cccc(N(C)C)c4)cc3)C(CC(C)C)C2=O)nn1", "note": "(stereo not drawn)", "binding (percent of control)": "101%"}, {"smiles": "Cc1ccc2nc(SCC(=O)NC3CCCC3)[nH]c2c1", "binding (percent of control)": "81.4%"}, {"smiles": "Cc1ccc(NC(=O)N2CCSc3ccccc32)cc1", "binding (percent of control)": "63% (active)"}, {"smiles": "CCOC(=O)c1sc(NC(=O)c2sc(C)nc2C)nc1C", "binding (percent of control)": "96.7%"}, {"smiles": "COc1ccc(/C=C/C(=O)N2CCCC2)cc1OC", "binding (percent of control)": "105%"}, {"smiles": "CCC(O)C1CCN(Cc2cn(-c3ccc(OC)cc3)nc2-c2cccc(F)c2)CC1", "note": "(stereo not drawn)", "binding (percent of control)": "110%"}, {"smiles": "COCOCCn1cc(CN2CCS(=O)(=O)N(Cc3ccc(-c4ccc(OC)cc4)cc3)C(CC(C)C)C2=O)nn1", "note": "(stereo not drawn)", "binding (percent of control)": "103%"}, {"smiles": "COc1ccc(-c2cn3ccsc3n2)cc1", "binding (percent of control)": "107%"}, {"smiles": "CC(C)[C@H](NC(=O)c1ccccc1F)C(=O)Nc1cccc(S(=O)(=O)N2CCOCC2)c1", "binding (percent of control)": "107%"}, {"smiles": "O=C(NCCc1cccc(F)c1)C1CC(O)CN1C(=O)Nc1ccccc1", "note": "(stereo not drawn)", "binding (percent of control)": "94.3%"}, {"smiles": "COc1ccc(-c2noc(CNC(=O)C(C)Oc3ccccc3)n2)cc1", "note": "(stereo not drawn)", "binding (percent of control)": "109%"}, {"smiles": "Cc1cccc(C)c1NC(=O)CNC(=O)c1ccc(N2CCOCC2)c([N+](=O)[O-])c1", "binding (percent of control)": "95.2%"}, {"smiles": "COc1cc2ccccc2cc1C(=O)Nc1ccc(NC(=O)c2cccs2)cc1", "binding (percent of control)": "87.2%"}, {"smiles": "CCOC(=O)C(C(=O)c1ccccc1)C(c1ccccc1)c1nccc2ccccc12", "note": "(stereo not drawn)", "binding (percent of control)": "108%"}, {"smiles": "CC1CCCN(S(=O)(=O)c2ccc(-c3ccc(=O)[nH]n3)o2)C1", "note": "(stereo not drawn)", "binding (percent of control)": "49% (active)"}, {"smiles": "COc1ccc(N2CCN(c3ccc([N+](=O)[O-])nc3)CC2)cc1", "binding (percent of control)": "77.8%"}, {"smiles": "O=S(=O)(NCc1ccccc1)c1ccc(S(=O)(=O)N2CCCC2)cc1", "binding (percent of control)": "7.03% (active)"}, {"smiles": "Cc1ccc(-c2nn(-c3ccccc3)cc2/C=C2\\SC(=S)N(CCCCCC(=O)O)C2=O)o1", "binding (percent of control)": "93.2%"}, {"smiles": "O=[N+]([O-])c1ccc(N2CCN(c3ccc(O)cc3)CC2)c(Cl)c1", "binding (percent of control)": "101%"}, {"smiles": "Cc1cc(-c2ccc(S(=O)(=O)N3CCc4ccccc4C3)s2)on1", "binding (percent of control)": "80.5% (active)"}, {"smiles": "O=C(COC(=O)c1ccc(S(=O)(=O)N2CCCCCC2)cc1)Nc1ccccc1C(F)(F)F", "binding (percent of control)": "109%"}, {"smiles": "O=C(Cc1ccc([N+](=O)[O-])cc1)NCCS(=O)(=O)N1CCN(c2ccccc2)CC1", "binding (percent of control)": "97.2%"}, {"smiles": "COc1ccc(-c2cc(C(=O)NCCCn3ccnc3)no2)cc1", "binding (percent of control)": "104%"}, {"smiles": "c1ccc(-c2cc(-c3ccccc3)[nH]n2)cc1", "binding (percent of control)": "95%"}, {"smiles": "O=C(CCCN1C(=O)C(c2ccccc2)Oc2cccnc21)Nc1ccccc1Br", "note": "(stereo not drawn)", "binding (percent of control)": "105%"}, {"smiles": "O=C(NNC(=O)c1cccnc1)Nc1ccccc1", "binding (percent of control)": "103%"}, {"smiles": "COc1ccc2c(c1)c1ncn(Cc3ccccn3)c(=O)c1n2C", "binding (percent of control)": "112%"}, {"smiles": "Cc1ccc(S(=O)(=O)/N=C2\\C=C(NS(=O)(=O)c3ccc(C)cc3)C(=O)c3ccccc32)cc1", "binding (percent of control)": "97.2%"}, {"smiles": "CCCCOC(=O)NCN1C(=O)C2C3C=CC(C3)C2C1=O", "note": "(stereo not drawn)", "binding (percent of control)": "110%"}, {"smiles": "CCN(C(=O)Nc1cccc2ccccc12)c1ccccc1", "binding (percent of control)": "103%"}, {"smiles": "O=c1ccc(-c2ccc(S(=O)(=O)Nc3ccccc3)o2)n[nH]1", "binding (percent of control)": "110%"}, {"smiles": "C[C@H](CO)N1C[C@H](C)[C@H](CN(C)C(=O)c2ccncc2)OCc2ccccc2-c2c(n(C)c3ccccc23)C1=O", "binding (percent of control)": "103%"}, {"smiles": "O=C(COc1ccc(Cl)cc1)N1CCN(S(=O)(=O)c2ccc(Cl)cc2)CC1", "binding (percent of control)": "66.4% (active)"}, {"smiles": "COc1ccc(N2CCN(c3ccc([N+](=O)[O-])cc3Cl)CC2)cc1", "binding (percent of control)": "-9.48% (active)"}, {"smiles": "O=C(OCc1ccccc1)N1CCC2CC1c1cc(N3CCN(S(=O)(=O)c4cc(Cl)cc(Cl)c4)CC3)ccc12", "note": "(stereo not drawn)", "binding (percent of control)": "100%"}, {"smiles": "Cc1ccc(Cc2c(-c3ccc(C)cc3)nc3c4ccccc4ccn23)cc1", "binding (percent of control)": "109%"}, {"smiles": "CN(CCOc1ccccc1)C(=O)c1cc(-c2ccco2)nc2ccccc12", "binding (percent of control)": "105%"}, {"smiles": "Cc1ccc(NC(=O)CN(C)Cc2ccc(F)cc2)c([N+](=O)[O-])c1", "binding (percent of control)": "93.5%"}, {"smiles": "COc1cc(/C=C/C(=O)N2CCc3ccccc3C2)cc(OC)c1OC", "binding (percent of control)": "68.1% (active)"}, {"smiles": "O=C(c1cccnc1)N(Cc1ccccc1)C(=O)c1cccnc1", "binding (percent of control)": "86.3%"}, {"smiles": "N#Cc1ccc(COC(=O)Cn2nnc(-c3ccccc3)n2)cc1", "binding (percent of control)": "-1.31% (active)"}, {"smiles": "CC(=O)Nc1ccc(C=Cc2ccc([N+](=O)[O-])cc2)cc1", "binding (percent of control)": "101%"}, {"smiles": "CN(c1ccccc1)S(=O)(=O)c1ccc(C(=O)NCc2cccnc2)cc1", "binding (percent of control)": "97.8%"}, {"smiles": "C/C(=N\\NC(=S)Nc1ccc(C)cc1)c1cc2ccccc2o1", "binding (percent of control)": "83.6% (active)"}, {"smiles": "CCOc1ccc(Cn2nnc(C(=O)Nc3ccc(OC)cc3OC)c2N)cc1", "binding (percent of control)": "81.7% (active)"}, {"smiles": "CCOc1ccc(/C=C2\\SC(=S)N(NC(=O)c3ccncc3)C2=O)cc1OC", "binding (percent of control)": "106%"}, {"smiles": "O=S1(=O)CCN(C2CCCCCCCCCCC2)CC1", "binding (percent of control)": "96.7%"}, {"smiles": "O=S(=O)(c1ccc(Cl)cc1)c1nc(-c2ccccc2F)oc1NCCN1CCOCC1", "binding (percent of control)": "103%"}, {"smiles": "CCOC(=O)c1c(NC(=O)COC(=O)c2ccc(S(=O)(=O)C(F)F)cc2)sc(C(=O)N(C)C)c1C", "binding (percent of control)": "100%"}, {"smiles": "Cc1ccc(S(=O)(=O)N2C[C@H]3C(=O)C[C@@H](c4cccc5ccccc45)N(S(=O)(=O)c4ccc(C)cc4)[C@H]3C[C@H]2c2ccc(Cl)cc2)cc1", "binding (percent of control)": "99.7%"}, {"smiles": "CCOC(=O)C1CCN(C(=O)c2ccc3c(=O)n4nc(Nc5ccccc5CC)sc4nc3c2)CC1", "binding (percent of control)": "104%"}, {"smiles": "O=C(N/N=C/c1ccc([N+](=O)[O-])cc1)C(=O)N1CCCC1", "binding (percent of control)": "-16.9% (active)"}, {"smiles": "COc1ccc(CN2C(=O)C(CC(=O)NC3CCCCC3)CC(C(=O)N3CCOCC3)=C2C)cc1", "note": "(stereo not drawn)", "binding (percent of control)": "102%"}]}]}
